Test results reported in PubChem BioAssay (NCATS).
Inconclusive results are not listed. Where a call stands in place of a potency, no number is given. Unmarked numbers belong to inactive results. Calls of active or inactive are those of the source. Calls follow the shape of the dose curve; as a rule, active = well fitted inhibition curve with a large enough effect; inconclusive = small, poorly fitted or top-dose-only effect; inactive = no such curve, though single readings can be large or run the other way.

Experiment: qHTS to identify inhibitors of the type 1 interferon - major histocompatibility complex class I in skeletal muscle: primary screen against the NCATS Mechanism Interrogation Plate v5.0 (MIPE) Libary (AID 1347411); also: nearly all actives have a fitted effect of over 65% in size
Details: iHSKM cells + IFN-b, HiBiT-tagged MHC-I luminescence, 24 h; series mostly up to 45.8 µM
In short: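 IFN-beta-driven (4 ng/ml) HLA-B-HiBit expression in CRISPR-tagged C25cl48 myoblasts; compounds 11-pt, 1:3, max 46 uM, 24 hr exposure; lytic NanoLuc complementation luminescence.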
Potency is read from the fitted curve at half-maximal effect.

| Compound | Potency | activity change, negative = inhibition |
| --- | --- | --- |
| Cn1cc(-c2ccc3ncc(Cc4ccc5ncccc5c4)n3n2)cn1 | inactive |  |
| CCOC(=O)C=C[C@H](C[C@@H]1CCNC1=O)NC(=O)[C@@H](CC(=O)[C@@H](NC(=O)c1cc(C)on1)C(C)C)Cc1ccc(F)cc1 | inactive |  |
| Cn1cc(C[C@@H](N)C(=O)O)c2ccccc21 |  | -7.72% [at 8.44 µM] |
| Nc1nc(=O)n([C@H]2C[C@H](O)[C@@H](CO)O2)cc1F | inactive |  |
| N=c1ccn2c(n1)O[C@H]1[C@@H](O)[C@@H](CO)O[C@H]12 | inactive |  |
| CCCCOc1ccc(C(=O)Nc2ccc(F)cc2F)cc1 | inactive |  |
| CC(C)[C@H](CO)Nc1nc(Nc2cccc(Cl)c2)c2ncn(C(C)C)c2n1 | 16.5 µM (active) |  |
| C[C@@H]1CC[C@@]2(OC1)OC1CC3C4CC=C5CC(O)CCC5(C)C4CCC3(C)C1[C@@H]2C (stereo partly specified) | inactive |  |
| Oc1ccc(-c2ccc(-c3cc(Nc4cccc(CNC5CC5)c4)n[nH]3)cc2)c(O)c1 | 5.87 µM (active) |  |
| O=C1c2cccc(O)c2C(=O)c2c(O)cc(CO)cc21 | inactive |  |
| O=c1ccn([C@@H]2O[C@H](CO)[C@H](O)[C@@H]2F)c(=O)[nH]1 | inactive |  |
| Cn1cnc(=N)c2[nH]cnc21 | inactive |  |
| C[N+](C)([O-])CCNc1ccc(NCC[N+](C)(C)[O-])c2c1C(=O)c1c(O)ccc(O)c1C2=O | inactive |  |
| COc1ccc(Nc2nccc(NCCO)n2)cc1 | inactive |  |
| Cc1ccc2nc(NCCN)c3ncc(C)n3c2c1 | 4.66 µM (active) |  |
| OC[C@H]1OC(O)C[C@@H](O)[C@H]1O (stereo partly specified) | inactive |  |

| Compound | Potency | activity change, negative = inhibition |
| --- | --- | --- |
| O=C(O)CCCCC(CCSCc1ccccc1)SCc1ccccc1 (stereo unspecified) | inactive |  |
| CC1=C(C(=O)Nc2cc3cn[nH]c3cc2F)C(c2ccc(Cl)cc2F)N=C(c2ccnc(Cl)c2)N1 (stereo unspecified) | inactive |  |
| COC(=O)C1C2CC3c4[nH]c5cc(OC)ccc5c4CCN3CC2CC(OC(=O)c2cc(OC)c(OC)c(OC)c2)C1OC (stereo unspecified) | inactive |  |
| C[C@](Cc1c[nH]c2ccccc12)(NC(=O)OC1C2CC3CC(C2)CC1C3)C(=O)NC[C@H](NC(=O)CCC(=O)O)c1ccccc1 (stereo partly specified) | inactive |  |
| c1coc(CNc2ncnc3nc[nH]c23)c1 | inactive |  |
| COc1ccc2c(c1OC)C(=O)OC2[C@H]1c2c(cc3c(c2OC)OCO3)CCN1C (stereo partly specified) | inactive |  |
| Cc1ncc(-c2ccnc(Nc3ccc(S(C)(=O)=O)cc3)n2)n1C(C)C | 1.17 µM (active) |  |
| C=CC(=O)N1CCc2ccc(-n3c(=O)ccc4cnc5ccc(-c6cnn(C)c6)cc5c43)cc21 | 0.806 µM (active) |  |
| COc1cc(C[C@@H](CO)[C@H](CO)Cc2ccc(O)c(OC)c2)ccc1O | inactive |  |
| CC(C)Oc1ccc(C(=O)N[C@H](CNC(=O)CN(C)C)Cc2ccc(-c3cn4cccc([C@H](C)O)c4n3)cc2)cc1Cl | inactive |  |
| c1ccc2c(Oc3nc(Nc4ccc(N5CCOCC5)cc4)c4ncn(C5CCCCC5)c4n3)cccc2c1 | inactive |  |
| CC(=O)O[C@H]1C[C@@H]2CC[C@H]3[C@H]4C[C@H]([N+]5(C)CCCCC5)[C@@H](OC(C)=O)[C@@]4(C)CC[C@@H]3[C@@]2(C)C[C@H]1[N+]1(C)CCCCC1 | inactive |  |
| C[C@H](NC(=O)[C@@H](O)c1cc(F)cc(F)c1)C(=O)N[C@@H]1C(=O)N(C)c2ccccc2-c2ccccc21 | inactive |  |
| CC(=O)OC[C@@H]1O[C@@H](n2ccc(=O)[nH]c2=O)[C@H](OC(C)=O)[C@H]1OC(C)=O | inactive |  |
| CC(=O)NC(CS)C(=O)O (stereo unspecified) | inactive |  |
